A selection: hits, their analogues and other compounds. The true share with any hit is near 1.5%.
Nrf2 activator – qHTS of Nrf2 Activators; AREc32 ARE-luciferase reporter (MCF7-derived line), luminescence, 24 h; AID 624171, 2012; Potency, µM (titrated, usually from 46.1 µM), most hits filed as activators; actives 0.31% (n = 410,000); note: nearly all actives have a fitted effect of over 65% in size
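Steps: seed AREc32_Fluc cells (1000/well, 5% FBS OPTI-MEM); incubate overnight at 37 deg C; add 23 nL compound; incubate 24 hr; add Steady-Glo; hold 30 min RT; read luminescence.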
uPA surface inh – qHTS for Inhibitors of Cell Surface uPA Generation; cell surface uPA generation assay, qHTS; AID 540303, 2011; actives 0.31% (n = 330,000); Potency, µM (doses to about 38.3 µM), actives largely listed as inhibitors; active = well fitted inhibition curve with a large enough effect; inconclusive = small, poorly fitted or top-dose-only effect; inactive = no such curve, though single readings can be large or run the other way; tested in mouse RAW 264.7 cells; note: nearly all actives have a fitted effect of over 55% in size
Integrin act MD – qHTS for Activators of Integrin-Mediated Alleviation for Muscular Dystrophy. alpha7betagal myoblasts, beta-gal FDG fluorescence, 48 h. AID 624291, 2012. actives 0.064% (n = 350,000). Potency, µM (titrated, usually from 38.3 µM), most hits filed as activators; note: nearly all actives have a fitted effect of over 60% in size
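alpha7betagal+/- myoblasts (passage 13, 250/well) treated 48 h at 37C with compounds at 1:260 dilution of DMSO stock. Lysed, then beta-galactosidase activity read as FDG fluorescence (ex 480/em 540) after 30 min, with pre-read for autofluorescence.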
IL2 activator – qHTS of IL-2 Activators | actives 0.065% (n = 360,000) | activation, % (series mostly up to about 46 µM) | AID 652025, 2013 | IL-2 activation reporter assay, cell-based qHTS; stimulated with anti-CD3/CD4/CD28 beads; in transgenic mouse T cells; in the data active = activation above about 50%; inconclusive = mostly about 30% to 49%
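Readout is EGFP and DsRed signal by fluorescent plate cytometry after 18 h at 37 degrees C. Transgenic mouse T cells (750/well) received compound for 60 min before bead stimulation (anti-CD3, anti-CD4, anti-CD28); memory T cells served as non-tolerant control.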
ALOX12 inh – Primary qHTS assay for inhibitors of human arachidonate 12S-lipoxygenase (ALOX12): Round 2; Polyunsaturated fatty acid lipoxygenase ALOX12 (Homo sapiens), P18054; Potency, µM (top dose mostly 108 µM), usual class: inhibitors; purified 12hLO, xylenol orange hydroperoxide absorbance; actives 1.1% (n = 580,000)
Target sequence (P18054 whole entry, looked up): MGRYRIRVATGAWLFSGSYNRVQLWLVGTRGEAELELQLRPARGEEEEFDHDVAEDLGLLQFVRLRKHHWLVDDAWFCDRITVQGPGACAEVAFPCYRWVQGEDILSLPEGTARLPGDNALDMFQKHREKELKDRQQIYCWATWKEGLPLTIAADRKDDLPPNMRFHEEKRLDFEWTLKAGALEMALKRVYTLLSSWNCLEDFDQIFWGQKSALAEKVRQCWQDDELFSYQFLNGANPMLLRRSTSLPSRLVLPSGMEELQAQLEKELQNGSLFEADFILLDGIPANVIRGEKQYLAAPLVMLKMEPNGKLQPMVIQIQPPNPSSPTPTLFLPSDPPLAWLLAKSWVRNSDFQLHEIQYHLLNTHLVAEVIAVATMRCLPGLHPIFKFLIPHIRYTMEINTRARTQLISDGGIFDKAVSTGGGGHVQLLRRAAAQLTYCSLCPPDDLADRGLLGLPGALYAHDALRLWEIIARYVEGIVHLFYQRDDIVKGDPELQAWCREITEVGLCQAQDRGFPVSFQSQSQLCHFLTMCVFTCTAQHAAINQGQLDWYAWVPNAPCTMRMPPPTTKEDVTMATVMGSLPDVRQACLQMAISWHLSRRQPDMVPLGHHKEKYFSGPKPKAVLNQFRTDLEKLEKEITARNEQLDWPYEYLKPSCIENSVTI
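Purified human 12hLO (150 nM final) in 25 mM Hepes, 0.01% Triton X-100, pH 7.0 was preincubated 15 min at room temperature with compound. Then 40 uM arachidonic acid was added, 30 min. Hydroperoxide was read by Fe-XO absorbance ratio 573/405 nm.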
A number is an active result; . = inactive; ? = inconclusive; / = no result given; [ ] = dose if it differs, or a comment. Unless noted, calls come from the whole dose curve; as a rule, active = well fitted curve in the direction sought with a large enough effect; inconclusive = small, poorly fitted or top-dose-only effect, or another doubt; inactive = no such curve, though single readings can be large; an effect the other way counts as inactive or inconclusive.

SMILES	Nrf2 activator	uPA surface inh	Integrin act MD	IL2 activator	ALOX12 inh
COc1cccc2cc(-c3nc(-c4cccs4)cs3)c(=O)oc12	?	.	.	76	.
COc1ccc(N2CCN(CC(O)COc3ccc(C(C)C)c(C)c3)CC2)cc1 (configuration not stated)	.	/	/	/	16µM
CCOC(=O)N1CCN(Cc2nc3c(c(=O)[nH]c(=O)n3C)n2CC(C)C)CC1	/	/	/	/	.
COc1cccc(NC(=O)[C@@H]2C[C@H](c3ccc(F)cc3)N([S+](C)(=O)[O-])C2)c1	/	/	/	/	.
COc1ccc(OC)c(C(C[N+](=O)[O-])c2c(C)cc3ccccn23)c1 (configuration not stated)	?	.	.	.	.
O=C(Cn1sc2ccccc2c1=O)NC12CC3CC(CC(C3)C1)C2	12.6µM	.	?	.	/
CCOC(=O)c1cnc(-n2nc(C)cc2C)nc1Nc1ccc(OC)cc1	.	.	.	.	?
O=C(Nc1ccccn1)C(=O)Nc1ccccn1	?	.	.	.	.
CCOC(=O)NC(=O)COC(=O)CNC(=O)c1cccc(C)c1	/	/	/	/	.
COc1ccc(C(=O)O)cc1NC(=S)NC(=O)c1ccc(-c2ccc(Cl)cc2)o1	.	.	.	.	?
O=C(OCCOc1ccc(Br)cc1)c1ccccc1C(=O)c1ccc(Cl)cc1	/	/	/	/	.
NNc1nc2ccc(F)cc2s1	.	.	.	.	6.3µM
Cc1ccc(CNC(=O)Cn2c(-c3ccc(F)cc3)nc(C)c(CCO)c2=O)cc1	/	/	/	/	.
CCN(CC)C(=S)Sc1ccc([N+](=O)[O-])cc1	/	/	/	/	5.6µM
O=C(NCCc1ccccn1)C1CC1	/	/	/	/	.
CCCCN(C)Cc1cc(=O)oc2cc(C)c(O)cc12	/	/	/	/	.
Cc1ccccc1-c1nc(-c2cccnc2)no1	13µM	.	.	.	.
CCOC(=O)c1ccccc1N/C=C/C(=O)c1ccccc1	10µM	.	.	.	.
O=C(/C=C/c1ccccc1C(F)(F)F)c1ccc(N2CCCCCC2)cc1	/	/	/	/	.
CC1CCN(C(=O)CCC[C@H]2NC[C@@H]3C[C@H]2CN(Cc2ccccc2)C3)CC1	/	/	/	/	10µM
Cn1c(/C=C/c2ccccc2)nc2ccccc2c1=O	11µM	.	?	.	.
O=C(CCc1nc2ccccc2c(=O)[nH]1)Nc1nc(-c2cccs2)cs1	10µM	.	.	.	/
CC(C)c1noc(CCNC(=O)[C@H]2CNC[C@H](C(=O)N3CCOCC3)C2)n1	/	/	/	/	.
CC(C)CN1C(=O)COC[C@@H]1[C@H](O)c1ccc(NC(=O)CC(C)(C)C)cc1	/	/	/	/	.
COc1ccccc1C(=O)N1CC(N(C)c2ccccc2C)C1	/	/	/	/	.[6.33 µM]
SMILES	Nrf2 activator	uPA surface inh	Integrin act MD	IL2 activator	ALOX12 inh
Cc1ccc(-c2cn3ccc(C)cc3n2)cc1	.	/	/	/	.
CN(C)c1ccc(C(=O)N2CCCC(Cn3cc(C(=O)N4CCCC4)nn3)C2)cc1 (configuration not stated)	/	/	/	/	.
COc1ccc2c3c(n(C)c2c1)[C@H](CO)N(C(=O)Cc1ccccc1)CC31CCN(C(=O)Cc2ccccc2)CC1	/	/	/	/	.
O=C(C1=C(O)C(=O)N(CCN2CCOCC2)C1c1cccs1)c1cc2ccccc2o1 (configuration not stated)	.	.	.	.	7.1µM
Cc1cccc(CNc2ccnc(-c3ccoc3)n2)c1	/	/	/	/	20µM
O=c1cc(C2=CCOCC2)oc2c(-c3cccc4[nH]ccc34)nccc12	/	/	/	/	35.5µM
COCCN1CCCCCC(O)c2cc(C(=O)NCCN3CCCCC3)ccc21 (configuration not stated)	/	/	/	/	.
Oc1ccc2ccccc2c1C=NCc1ccccc1	.	.	?	.	.
O=C(Cc1cccc2ccccc12)NC(=S)Nc1cccc(C(=O)O)c1	.	.	.	.	35.5µM
O=C1CCc2c(Cl)cc(Cl)c(O)c21	/	/	/	/	5.62µM
COc1cc2c(cc1CN1CCn3nc(C(O)CO)cc3C1)OCCO2 (configuration not stated)	/	/	/	/	.
O=C(O)c1cc(-c2ccco2)nn1-c1cccc(Cl)c1	.	.	.	.	35.5µM
Cc1ccccc1CN1C(=O)CS/C1=N/N=C/c1ccco1	?	.	.	.	40µM
O=C(CN1C(=O)CCC1=O)Nc1ccc(Br)cc1	.	.	.	.	45µM
CN=c1scc(-c2ccc(F)cc2)n1/N=C/c1ccc(O)c(O)c1	.	.	.	.	45µM
O=S(=O)(c1ccc2ccccc2c1)N(Cc1ccco1)Cc1cccs1	/	/	/	/	50µM
Cc1ccc(N=C2NC(=O)/C(=C/c3cccn3C)S2)cc1	.	2.8µM	.	.	?
CCN(Cc1ccccc1)C(=O)C1CCN(c2nc3ccccc3o2)CC1	/	/	/	/	.
COc1ccc2c(c1)CSC(c1ccccc1)C2=O (configuration not stated)	.	/	.	.	35µM
Cc1[nH]n(-c2ccccc2)c(=O)c1/C=N/Nc1nncc(-c2ccccc2)n1	.	?	.	.	16µM
O=C1NC2(CCN(Cc3ccncc3)CC2)COc2ccccc21	/	/	/	/	.
CSc1ccc(-c2cc(=O)c3ccccc3o2)cc1	2.82µM	.	.	.	.
Nc1cccc2c1C(=O)N(CC(=O)NC13CC4CC(CC(C4)C1)C3)C2=O	.	.	.	.	?
CCOc1ccc(C(=O)CC(NCc2cccs2)C(=O)O)cc1 (configuration not stated)	11.2µM	.	.	.	?
O=C(CSc1nc2ccccc2o1)N/N=C/c1ccc(O)c(O)c1	.	6.31µM	.	.	?

Assay outcomes (PubChem BioAssay)
